According to PubChem BioAssay AID382 (SGCOxCompounds, 2006):
The source made the active and inactive calls. How the calls were made is not given here.

Target: Dual specificity protein kinase CLK1 (Homo sapiens) (UniProt P49759)
Experiment: CLK1 binders by thermal stabilization, biophysical, recombinant human kinase, DSF (AID 382)
Details: at 10 µM, protein 2 µM, buffer 10 mM HEPES, NaCl 150 mM, stronger effect = higher value

Sequence of Dual specificity protein kinase CLK1 (Homo sapiens) (P49759 whole entry, looked up): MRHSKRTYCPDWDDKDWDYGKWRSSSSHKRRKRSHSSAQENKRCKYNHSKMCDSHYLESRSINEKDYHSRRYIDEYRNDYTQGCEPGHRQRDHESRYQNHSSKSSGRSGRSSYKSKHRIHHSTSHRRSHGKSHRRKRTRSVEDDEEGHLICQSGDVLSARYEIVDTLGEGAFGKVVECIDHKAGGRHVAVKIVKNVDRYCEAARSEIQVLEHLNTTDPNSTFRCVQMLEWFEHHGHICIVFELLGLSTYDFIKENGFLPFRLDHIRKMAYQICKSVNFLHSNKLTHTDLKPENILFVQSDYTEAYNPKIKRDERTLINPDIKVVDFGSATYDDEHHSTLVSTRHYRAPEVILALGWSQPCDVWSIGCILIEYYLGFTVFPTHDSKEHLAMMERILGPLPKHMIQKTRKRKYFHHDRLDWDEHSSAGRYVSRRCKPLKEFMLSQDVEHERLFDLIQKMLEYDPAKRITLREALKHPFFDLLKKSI

Tm shift, active:
O=C1NC(=O)C(c2c[nH]c3ccccc23)=C1c1c[nH]c2ccccc12 4.13 Celsius
COc1cc(/C=C/C(=O)CC(=O)/C=C/c2ccc(O)c(OC)c2)ccc1O 9.16 Celsius
NCCCn1cc(C2=C(c3c[nH]c4ccccc34)C(=O)NC2=O)c2ccccc21 8.48 Celsius
O=c1cc(-c2ccc(O)cc2)oc2cc(O)cc(O)c12 5.94 Celsius
O=c1c(O)c(-c2ccc(O)c(O)c2)oc2cc(O)ccc12 7.11 Celsius
Cc1c(O)cc(O)c2c1OC(c1ccc(O)c(O)c1)C(=O)C2=O (configuration not stated) 4.98 Celsius
O=C1C(=O)C(c2ccc(O)cc2)Oc2cc(O)cc(O)c21 (configuration not stated) 4.8 Celsius
O=c1cc(-c2ccc(O)c(O)c2)oc2cc(O)cc(O)c12 5.77 Celsius

Same assay, conditions: at 10 µM, protein 2 µM, buffer 10 mM HEPES, NaCl 150 mM, with 50 mM Arg/Glu, stronger effect = higher value

Tm shift, active:
CCC(CO)Nc1ccc2ncc(-c3ccc(F)c(Cl)c3)n2n1 (configuration not stated) 5.64 Celsius
CCC(CO)Nc1ccc2ncc(-c3ccc(O)cc3)n2n1 (configuration not stated) 7.54 Celsius
FC(F)(F)Oc1cccc(-c2cnc3ccc(NC4CCOCC4)nn23)c1 5.17 Celsius
CCN1/C(=C/C(C)=O)Sc2ccc(OC)cc21 6.91 Celsius

Same assay, conditions: at 10 µM, protein 2 µM, buffer 10 mM HEPES, pH 7.5, NaCl 150 mM, with 50 µM L-Arg/L-Glu (1:1), stronger effect = higher value

Tm shift, active:
OCC1=C(O)C(O)[C@@H](N2CNc3cc(Cl)c(Cl)cc32)O1 (some centres not stated) 3.1 Celsius
COc1cccc(-c2cnn3ccc(Nc4cccc(Cl)c4)nc23)c1 6 Celsius
COCCNc1ccc2ncc(-c3cccc(C(N)=O)c3)n2n1 3.9 Celsius
CCC(CO)Nc1ccc2ncc(-c3cccc(C(C)=O)c3)n2n1 (configuration not stated) 6.1 Celsius
NS(=O)(=O)c1ccc(Nc2nc(OCC3CCCCC3)c3[nH]cnc3n2)cc1 3.9 Celsius
CCCCc1c(-c2ccc(O)cc2)[nH]c2nccnc12 3.5 Celsius
O=C(c1ccc(Nc2nccc(-c3cc4ccccc4s3)n2)cc1)N1CCC(N2CCCC2)CC1 6.1 Celsius
CCC(CO)Nc1ccc2ncc(-c3ccc(C(=O)O)cc3)n2n1 (configuration not stated) 4.8 Celsius
CC(=O)Nc1cccc(-c2cnc3ccc(NC4CCOCC4)nn23)c1 8.8 Celsius
Cc1cc(Nc2nc(-c3ccccc3)nc3ccccc23)n[nH]1 5.8 Celsius
CC(C)[C@@H](CO)Nc1ccc2ncc(-c3cccc(Cl)c3)n2n1 3.9 Celsius
CC(=O)c1cccc(-c2cnc3ccc(N[C@H](CO)C(C)C)nn23)c1 6.7 Celsius
COc1cncc(-c2cnc3ccc(NC4CCOCC4)nn23)c1 3.2 Celsius
COCCNc1ccc2ncc(-c3cccc(C(C)=O)c3)n2n1 5.1 Celsius
Oc1cccc(-c2cnc3ccc(NC4CCOCC4)nn23)c1 5.1 Celsius
NC1=N/C(=C2\CCNC(=O)c3[nH]ccc32)C(=O)N1 6 Celsius
CCC(CO)Nc1ccc2ncc(-c3cccc(CO)c3)n2n1 (configuration not stated) 5.3 Celsius

Same assay, conditions: at 10 µM, protein 2 µM, buffer 10 mM HEPES, pH 7.5, NaCl 150 mM, with 50 mM Arg/Glu, stronger effect = higher value

Tm shift, active:
NC(=O)c1ccc(-c2nc(-c3ccc4c(c3)OCCO4)c(-c3ccccn3)[nH]2)cc1 6.3 Celsius
CC(C)(C)c1nc2c3cc[nH]c(=O)c3c3cc(F)ccc3c2[nH]1 3.6 Celsius
Cn1cc(/C=C2\C(=O)Nc3ccc(S(N)(=O)=O)cc32)c2ccccc21 3.6 Celsius
